Data reported in the supplement of paper PMC6555819.

Tests used:
Test in all cases: PBM binding z-score (relative to random genomic background probes); higher = stronger binding; sequences stand for … in GC…GCGATTGACAGCGTAGAATGAAGG
[1] = system: RARb homodimer (NR concentration 270 nM)
Outline: (§1)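 Ligand-free nuclear receptor dimers were bound for 1 h to custom Agilent 4×180K protein-binding microarrays. Detection used antibodies against each partner (one per run). Binding z-scores rest on regression-normalized fluorescence, with random background probes as the reference.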

[2] = system: RARg:RXRa (NR concentration 270 nM, RXRa partner concentration 90 nM)
Outline: as §1

[3] = system: RARg homodimer (NR concentration 270 nM)
Outline: as §1

[4] = system: RXRa DBDmut IVT, anti-RXR (DBD mutation: RXRa K156A/R161A, NR concentration 90 nM)
Outline: as §1

[5] = system: RXRa homodimer (NR concentration 180 nM)
Outline: as §1

[6] = system: THRa:RXRa (NR concentration 90 nM, RXRa partner concentration 90 nM)
Outline: as §1

[7] = system: THRa homodimer (NR concentration 90 nM)
Outline: as §1

[8] = system: VDR homodimer (NR concentration 270 nM)
Outline: as §1

Sequence	PBM binding z-score [1]	PBM binding z-score [2]	PBM binding z-score [3]	PBM binding z-score [4]	PBM binding z-score [5]	PBM binding z-score [6]	PBM binding z-score [7]	PBM binding z-score [8]
CCCACTGGGGCAAAGGTTACCATACTCAGTACGA	2.15	3.57	1.81	-0.648	3.57	1.8	-0.0576	0.129
CGTCCAAGGTCAATGCTAGCTCAGTGAAAGCATT	3.86	5.61	6.7	3.48	5.19	3.64	2.02	1.83
ACATGTAGGTTAGGGTCATTCAGAAAGTAGGGAA	3.51	4.16	3.32	3.02	5.14	4.05	3.66	3.75
CTAACTAGGTCACAGAGGTCAAAGTCCGTGCGTA	5.46	7.35	7.81	3.52	7.99	4.64	3.13	7.07
TAGCCTAGGTCATAGGCCAGTATACCACGCGAAC	2.58	3.89	4.21	0.7	3.51	2.65	0.622	0.651
TCGAGTAGGTTACGGTGGCATTCAGGGATGAAGA	0.0468	0.487	0.23	-0.239	0.829	0.835	-0.365	-0.35
CCGAGTAGGTTACGAGAGGGCATTCAGTGCGAAT	1.65	1.75	1.42	0.522	1.39	3.76	-0.738	2.06
CTCGAAAGGTCGTGCTCAGGTGAGTATGCCAAAC	2.94	5.26	3.88	2.18	4.88	4.11	0.926	0.764
CGAACTAGGTCACCCGGACAGTGAAGAGGTTGGA	3.23	4.48	5.44	1.27	2.93	2.98	1.47	1.13
AGTCAAAGTTCAGCACGAGGTAACGTAAAGCACG	3.59	5.19	5.78	3.52	3.51	3.78	1.13	2.3
TAGCCTAGGTCAGATCGGGGCAGTATACGCTATA	2.27	2.87	3.83	-0.173	1.6	4.07	0.0921	0.0728
CCGAGTAGGTTTCGAGGGGGCATTCAGTGCGAAT	1.58	1.89	1.17	1.67	1.19	2.37	0.874	3.52
CCTACTGGGCCAACAAGGTCATTGATGCCGATAA	3.24	2.97	2.76	0.655	3	3.4	2.41	3.7
CGATGTAGGTTAAGGGGGTCATTCAGTTTGAAAG	3.87	5.19	4.02	2.93	5.85	3.81	2.8	6.65
CGAACTAGGTCAAAGGCCAGTGAAAGGCGACGTA	3.16	4.37	4.81	1.49	3.62	2.42	0.00822	-0.206
GGAACGAGGGCAAAGGTGATAGCATCTGTCGACG	1.66	3.02	1.95	2.07	3.31	1.85	-0.159	1.02
AGTCAGAGTTCATCTAGGTAACGTAAGATATGCT	3.28	4.7	4.79	4.9	4.73	3.14	0.225	7.13
CTATGTAGGTTAAGGAGGTCATTCAGTTTGAAAG	3.79	3.89	3.37	1.97	4.07	3.68	1.59	4.47
CGAACTAGGACATCCAGGACAGTGAATACATTGA	0.243	0.252	0.695	0.592	0.0939	1.78	1.4	0.467

Sequence	PBM binding z-score [1]	PBM binding z-score [2]	PBM binding z-score [3]	PBM binding z-score [4]	PBM binding z-score [5]	PBM binding z-score [6]	PBM binding z-score [7]	PBM binding z-score [8]
ATCAAAAGGTCGAAGGTGAGTATACCCACCCGAA	2.75	4.51	4.34	1.27	5.55	2.26	-0.268	0.86
CGAACTAGGGCAAAGGACAGTGAAAGGCGACGTA	1.44	1.1	1.87	0.227	-0.0436	0.0548	-0.953	-0.515
CTATGTAGGTTAAGGGGGTCATTGAGTTTGAAAG	4.02	5.46	4.18	2.81	5.76	4.01	2.02	7.05
CGAACTAGGGCACCAGGACAGTGAAGAGGTTGGA	0.758	0.748	1.34	0.0116	0.278	1.05	0.327	-0.274
TCTAGCAGGCCATAGGGTCACTCAAGAGGTACGG	3.27	3.6	2.95	0.333	3.87	3.25	1.93	1.64
CCGAGTAGGCTACGAGGGGGCATTCAGTGCGAAT	0.928	1.09	0.795	0.409	0.458	1.79	-0.405	2.19
CGAACTAGTTCACCAGGACAGTGAAGAGGTTGGA	1.09	1.14	1.44	2.02	0.753	1.69	0.658	1.05
CGTCCAAGGTCAGAGAGGTCAGTGACTGCCGAGT	5.15	6.31	6.93	3.54	5.25	4.26	2.58	5.42
TTACCAAGGTAAAAGGTCGTTGATGCACGCCTTG	2.14	2.79	1.22	0.317	3.68	2.63	0.000698	1.44
ATATGTAGGTTAGGGTCATACAGAAAGTAGGGAA	3.48	4.25	3.47	2.26	5.6	4.1	3.09	3.03
CAAACTAGGTCACCGGAAGGTCATAGTCCGCATG	5.85	7.82	6.45	1.8	5.92	4.58	3.33	2.78
TCGAGTACGTTACGGGGGCATTCAGGGATGAAGA	1.42	1.46	0.926	3.21	1.25	3.59	0.925	4.32
CCTACTGGGCCACGAAAGGGCATTGATTCAGTGA	1.74	0.854	1.12	-0.586	0.314	1.07	-0.645	-0.334
ACTCGGAGGACAGAGGTCAGAGCTACGCCAGTGA	3.82	4.6	4.17	0.707	4.17	3.03	0.579	1.19
AGAGTGAGGTTACCAAAGATCAGGGAAACGCTTG	1.61	2.25	1.78	0.473	2.81	2.84	1.16	0.671
ATATGTAGGTTAGGGTCACTCAGAAAGTAGGGAA	3.57	3.98	3.56	1.74	5.09	4.21	3.46	2.6
AGAATGAGGTTACCAGAGATCAGGGAAACGCTTG	0.721	2.28	1.8	1.1	2.88	3.28	0.705	0.106
CTATGTAGGTTAACGGGGTCATTCAGTTTGAAAG	4.24	5.11	3.74	3.05	6.78	4.44	2.55	7.5
CTTTACGGGTCAAGGTTATAGCACGGGTGGTACG	3.7	5.18	5.01	1.93	5.61	3.26	1.1	1.77

Sequence	PBM binding z-score [1]	PBM binding z-score [2]	PBM binding z-score [3]	PBM binding z-score [4]	PBM binding z-score [5]	PBM binding z-score [6]	PBM binding z-score [7]	PBM binding z-score [8]
CGACCTAGGTCAAAGGACAGTGAAAGGCGACGTA	3.13	4.74	5.05	1.69	4	2.86	0.639	0.41
CGTCTAAGGTCAAAGGTCAGTGAAGAGATGACGG	5.44	8.98	8.65	4.46	10.7	5.01	4.1	3.65
CTATGTAGGATAAGGGGGTCATTCAGTTTGAAAG	3.71	4.18	2.98	2.23	5.45	3.75	1.96	6.25
CTCGAAAGGTCGAGCTCAGGTGAGTATACCAAAC	2.85	4.89	4.58	1.39	4.04	4.03	0.791	0.31
ATATGTAGGTTAGCTGGAGTCATTCAGACTAGGC	0.259	0.523	0.683	-0.228	0.583	0.807	-0.355	-0.00881
CTGAGTAGGTTACGAGGGGGCATTCAGTGCGAAT	2.18	3.13	2.47	1.46	1.72	3.67	0.778	3.31
CATACAGGGTCATCTAGGCCAGAGTAGGGACGGC	3.37	5.16	4.85	3.17	5.72	3.6	1.37	3.3
ACTCGGAGGACAAAGGTAAGAGCTACGCCAGTGA	0.319	1.08	1.1	0.376	0.494	0.863	-0.169	-0.2
CGAACTAGTTCAAGGACAGTGAATCTCCGCACGC	0.95	0.588	0.91	1.78	0.544	2.01	1.47	0.883
AGTCAAAGTTCATCTGGGTAACGTAAGATATGCT	4.07	5.32	5.48	4.78	4.42	2.82	0.135	4.81
GCTAGTTGGTCAGTAAATGGTCACACACCGGTCG	1.28	0.401	0.586	0.286	0.551	-0.021	-0.105	0.116
AGTCAAAGTTCAGGACGAGGTAAAGTAAAGCACG	3.05	4.76	4.51	3.04	3.22	3.78	1.51	2.35
CGTCCGAGGTCAAAGGTCAGTGAAGAGATGACGG	5.1	8.9	8.05	4.57	10.3	4.89	2.7	4.73
GCTGCTAGGTCAGGTTGGTCGGCTAACGGGTACG	2.31	2.38	3.52	-0.206	0.882	1.5	0.491	0.0919
TCGAGTAGGCTACGGGGGCATTCAGGGATGAAGA	1.01	1.2	0.904	0.682	1.13	3.63	0.228	2.66
TCGAGTAGGTTACGGGGGCATTCATGGATGAAGA	2.23	3.37	2.71	1.74	2.93	2.63	1.13	3.57
TCGAGTCGGTTACGGGGGCATTCAGGGATGAAGA	1.57	2.4	1.77	1.16	1.5	3.45	0.955	2.23
TCGAGTAGGTTACGGGGGCATTCAAGGATGAAGA	2.13	3.22	2.33	1.68	2.9	4.28	1.06	2.77
